For 40 sequences, PBM binding z-score results are on record in the supplement of paper PMC6555819.

The subject of the assay is VDR:RXRa (NR concentration 270 nM, RXRa partner concentration 90 nM). Kind of assay: PBM binding z-score (relative to random genomic background probes); higher = stronger binding; sequences stand for … in GC…GCGATTGACAGCGTAGAATGAAGG
The procedure:
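Protein-binding microarray (Agilent 4x180K custom design, double-stranded 60-nt probes: 5' GC cap, 34-nt variable region, 24-nt constant primer region; full probe sequence given). Purified or IVT nuclear receptor:RXRα heterodimers (3:1 NR:RXRα, mostly 270:90 nM) or homodimers were incubated for 1 h in PBS with 2% milk and no ligand, then detected with Alexa488 antibodies. Fluorescence from o1-orientation probes (~5 replicates averaged) was converted to z-scores against 500 random hg19 background probes. Variable regions are seed direct-repeat (DR0–DR5) sites, all their single-nucleotide variants and half-site ablations.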
In turn, CCTACTGGGCCATCAGGTCAATGATATCAACGTT had a PBM binding z-score of 1.4.

In the case of CTACCAAGATGAACAAGGTCGTTGATTACTATTC, the PBM binding z-score amounted to 2.52.

TCATATAGGTAATACAGGTGAAAGTAGGCATCTA: the PBM binding z-score was determined as 1.41.

For the sequence ACTAGCAGACCAAGTTTGGGTCACTCAAACAAAG, the PBM binding z-score was 0.245.

CCGACTGGGGCATGGTTACCATAACGCACAGCCA: the PBM binding z-score is -0.609.

With CATCCTAGGTCAGGGCCAGTATAGGAGGAACGTT, the PBM binding z-score is 0.731.

The sequence ACTAGCAGGCCAAGTTCGGGTCACTCAAACAAAG had a PBM binding z-score of 2.43.

As for CCTCGGATGACAGAAGGTCAGAGCTGTCCGCTTT, the PBM binding z-score is 1.21.

With TCATATGGGTAAATGCTAGGTGAAAGTCCGATCT, the PBM binding z-score is 0.528.

CCTCGGAGGACAACAGGAGGTCAGGGCTGCCAGA came in with a PBM binding z-score of 1.62.

The sequence ACTAGCAGGCCGAGTTTGGGTCACTCAAACAAAG had a PBM binding z-score of 0.459.

In the case of GTACCAAGGTGTATAGGTCGTTGATGAGTAGGCG, the PBM binding z-score was determined as 0.168.

AGTCAAAGTTCAGGACGAGGTAACGTGAAGCACG: the PBM binding z-score was 3.16.

For the sequence AATACAGGGTCATCGTAGGCCATAGTACGCACAG, the PBM binding z-score turned out to be 5.58.

In turn, CGAACTAGGTCATTGACAGAACAGTGAATAGTAA came in with a PBM binding z-score of 1.97.

On to TCTATTAGTTGATTAGTGCAACCGAAACAGCGGA, for which the PBM binding z-score turned out to be 0.827.

In turn, TTACCAAGGTGAAAGGTCGTTGACGCACGCCTTG yielded a PBM binding z-score of 3.29.

For the sequence GCATATCGGTAATACAAGGTGAAAGTCCGATTGT, the PBM binding z-score amounted to 0.0318.

Consider ATCGAAAGGTCGAGGGGAGTATAGAGAAAGGGAA, for which the PBM binding z-score amounted to 2.67.

Sequence ATATGTAGGTGATCGGGTCATTCAGTTTGCGCAT had a PBM binding z-score of 4.74.

Turning to CCTAGCAGGCCAGAGTCACTCAAGCATTTCGCTT, the PBM binding z-score was -0.665.

In turn, ACTAGCAGGCCAAGTTTGGGTCAGTCAAACAAAG registered a PBM binding z-score of 0.056.

TCTAGCAGGCCAGAGGGCCACTCAAGAGGTACGG: the PBM binding z-score is -0.505.

In the case of CCGACTGGGGCAGAAAGGTTACAATACCATCCGG, the PBM binding z-score was found to be 1.

ACTGACAGGTGATGAAGGTAACTCAGGCTATCAT displayed a PBM binding z-score of 0.103.

For the sequence GCGACTGGGGCATCAGCAGGTTACCACAACTTAA, the PBM binding z-score was -0.211.

Sequence AGTCAAAGTTCACTAGGTAACGTGAGATTCAGCT returned a PBM binding z-score of 3.88.

Turning to ACGAGTTGGTCAGCTGAGGTCACACACAATTCGG, the PBM binding z-score was found to be 4.62.

Turning to AGTCAAAGTTCAGGACGTGGTAACGTAAAGCACG, the PBM binding z-score came out at 2.12.

Consider CCTACTGGGCCAAAGGTAATTGATTCCAATGCTC, for which the PBM binding z-score is -0.387.

With ATCTCTAGGTAACAATTTCAGTGAAAGAGAGGAC, the PBM binding z-score worked out at 0.483.

Regarding TCGAGTAGGTTGGGGGCATTCAGAATGGCGTCGA, the PBM binding z-score came out at 2.65.

CCGACTGGGGCAAAGGTTACCGTACTCAGTACGA came in with a PBM binding z-score of 1.39.

With GCTGCTAGGGCAGGTTGGTCAGCTAACGGGTACG, the PBM binding z-score is -0.775.

Sequence CCAGACAGTTGAAAGGTAACTCAGTCTGGTACGC returned a PBM binding z-score of 0.591.

TCATCTAGGTAAAGGTGAAAGTCGAACGATATGA registered a PBM binding z-score of 0.95.

For CAAACTAGGGCACGAAAGGTCAAAGTCGAATGAC, the PBM binding z-score was 5.32.

Turning to GGAACGAGGGCAAAGTTGATAGCCTCTGTCGACG, the PBM binding z-score was 0.981.

Regarding TGAGTGAGGTTAAAGATCAGGGAACGTGGCGTCG, the PBM binding z-score came out at 1.66.

In turn, CCTCACGGGTCACGAGGTTATAGCACGACGAGCG gave a PBM binding z-score of 4.79.
